In PubChem BioAssay:

Assay: JC-1 mitochondrial potential readout, lung cancer cells – cell-based, A549, JC-1 fluorescence, basal, 24 h, 100 nL, profiling panel (AID 1138);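 further: A549 lung adenocarcinoma cells under basal conditions with no added stimulus; test concentration not given here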
Conditions: higher = more signal

Row | SMILES | z-score
1 | COCCOC(=O)N1C(=O)[C@@]2(c3ccccc31)[C@H](c1ccc(O)cc1)N1[C@H](c3ccccc3)[C@H](c3ccccc3)OC(=O)[C@H]1[C@@H]2C(=O)Nc1nc2ccccc2s1 | -2.42
2 | C=CCOC(=O)[C@H]1[C@@H]2C(=O)O[C@@H](c3ccccc3)[C@@H](c3ccccc3)N2[C@@H](c2ccc(OCCOC(=O)[C@H]3C[C@H]4C(=O)N[C@@H](CCCCN(C)C)C(=O)N4[C@H]3c3ccc(O)cc3)cc2)[C@]12C(=O)Nc1ccc(I)cc12 | -0.665
3 | NC(=O)[C@@H]1[C@H]2C(=O)O[C@H](c3ccccc3)[C@H](c3ccccc3)N2[C@H](c2ccc(O)cc2)[C@@]12C(=O)Nc1ccccc12 | -1.11
4 | CC(C)C[C@@H]1NC(=O)[C@H](C(C)C)NC(=O)[C@@]23C(=O)N[C@@H](Cc4ccccc4)C2[C@H](C)[C@@]2(C)O[C@H]2C3/C=C/CC/C=C/CNC1=O (stereo partly drawn) | 0.276
5 | COC(=O)C(CC#Cc1ccc2c(c1)[C@]1(C(=O)N2)[C@H](c2ccc(OCCO)cc2)N2[C@H](c3ccccc3)[C@H](c3ccccc3)OC(=O)[C@H]2[C@@H]1C(=O)Nc1nc2ccccc2s1)C(=O)OC | -2.05
6 | O=C1NC(=O)C2C1C=CC(C(O)c1cc(C(F)(F)F)cc(C(F)(F)F)c1)N2Nc1ccccn1 (stereo not drawn) | 0.456
7 | Cc1ccc(S[C@]2(C(=O)NCCCN(C)C)CC(=O)N(Cc3cc(C(F)(F)F)cc(C(F)(F)F)c3)[C@@H]2c2ccc(CO)cc2I)cc1 | 0.197
8 | C=C(C(=O)CC[C@@H](OC(=O)c1cccnc1)c1ccccc1OCCO)C(C)C | -0.102
